# According to the supplement of paper PMC8728848:
# The entries come from a sample that favours the strongest signals as a whole.
# B1: AAL (Agrocybe aegerita), Q6WY08 (protein)
# chain: MQGVNIYNISAGTSVDLAAPVTTGDIVTFFSSALNLNAGAGNPNNTTLNLFAENGAYLLHIAFRLQENVIIFNSRQPDGPWLVEQRVSDVANQFAGIDGKAMVTVFDHGDKYQVVINEKTVIQYTKQISGLTLSLSYNATEETSIFSTVVEAVTYTGLALEHHHHHH
# Experiments:
# Assay in all cases: glycan array binding signal (z-score within array); higher = stronger binding
# Conditions in all cases: glycan notation: IUPAC condensed, linker removed
# Gal3S(b1-3)GalNAc = target: Gal3S(b1-3)GalNAc
# Procedure, shortened: (§1)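 Glycan array data were curated from 3228 arrays in the Consortium for Functional Glycomics database and kept only where the protein sequence was available. Glycan names were converted to IUPAC-condensed notation, and columns mapping to the same glycan were averaged. The binding signal is a within-array Z-score, averaged across arrays of the same protein sequence at different concentrations or buffers and across linkers. Negative Z-scores can be read as non-binding.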
# Gal3S(b1-4)GlcNAc6S = target: Gal3S(b1-4)GlcNAc6S
# Procedure, shortened: as §1
# Gal6S(b1-4)Glc = target: Gal6S(b1-4)Glc
# Procedure, shortened: as §1
# [1] = target: GalNAc(a1-3)GalNAc(b1-3)Gal(a1-4)Gal(b1-4)GlcNAc
# Procedure, shortened: as §1
# [2] = target: GlcA3S(b1-3)Gal(b1-4)GlcNAc(b1-2)Man
# Procedure, shortened: as §1
# [3] = target: GlcA3S(b1-3)Gal(b1-4)GlcNAc(b1-3)Gal(b1-4)Glc
# Procedure, shortened: as §1
# [4] = target: GlcNAc(a1-4)Gal(b1-4)GalNAc
# Procedure, shortened: as §1
# [5] = target: GlcNAc(b1-2)Man(a1-3)[GlcNAc(b1-4)][GlcNAc(b1-2)Man(a1-6)]Man(b1-4)GlcNAc(b1-4)GlcNAc
# Procedure, shortened: as §1
# [6] = target: GlcNAc(b1-2)Man(a1-3)[GlcNAc(b1-4)][GlcNAc(b1-2)Man(a1-6)]Man(b1-4)GlcNAc(b1-4)[Fuc(a1-6)]GlcNAc
# Procedure, shortened: as §1
# [7] = target: GlcNAc(b1-2)[GlcNAc(b1-4)]Man(a1-3)[GlcNAc(b1-4)][GlcNAc(b1-2)Man(a1-6)]Man(b1-4)GlcNAc(b1-4)GlcNAc
# Procedure, shortened: as §1
# [8] = target: GlcNAc(b1-3)Gal(b1-4)GlcNAc(b1-6)[Gal(b1-3)]GalNAc
# Procedure, shortened: as §1
# [9] = target: Man(a1-3)[Man(a1-6)]Man(a1-6)[Man(a1-3)]Man(b1-4)GlcNAc(b1-4)GlcNAc
# Procedure, shortened: as §1
# Neu5Ac(a2-3)Gal = target: Neu5Ac(a2-3)Gal
# Procedure, shortened: as §1
# [10] = target: Neu5Ac(a2-3)Gal(b1-3)GalNAc(b1-3)Gal(a1-4)Gal(b1-4)Glc
# Procedure, shortened: as §1
# [11] = target: Neu5Ac(a2-3)Gal(b1-4)GlcNAc(b1-2)Man(a1-3)[GlcNAc(b1-2)Man(b1-4)GlcNAc(b1-2)Man(a1-6)]Man(b1-4)GlcNAc(b1-4)GlcNAc
# Procedure, shortened: as §1
# [12] = target: Neu5Ac(a2-3)Gal(b1-4)GlcNAc(b1-2)Man(a1-3)[Neu5Ac(a2-3)Gal(b1-4)GlcNAc(b1-2)Man(a1-6)]Man(b1-4)GlcNAc(b1-4)[Fuc(a1-6)]GlcNAc
# Procedure, shortened: as §1
# [13] = target: Neu5Ac(a2-3)Gal(b1-4)GlcNAc(b1-2)[Neu5Ac(a2-3)Gal(b1-4)GlcNAc(b1-4)]Man(a1-3)[GlcNAc(b1-4)][Neu5Ac(a2-3)Gal(b1-4)GlcNAc(b1-2)[Neu5Ac(a2-3)Gal(b1-4)GlcNAc(b1-6)]Man(a1-6)]Man(b1-4)GlcNAc(b1-4)GlcNAc
# Procedure, shortened: as §1
# [14] = target: Neu5Ac(a2-3)Gal(b1-4)GlcNAc(b1-2)[Neu5Ac(a2-3)Gal(b1-4)GlcNAc(b1-4)]Man(a1-3)[GlcNAc(b1-4)][Neu5Ac(a2-3)Gal(b1-4)GlcNAc(b1-4)Man(a1-6)]Man(b1-4)GlcNAc(b1-4)GlcNAc
# Procedure, shortened: as §1
# [15] = target: Neu5Ac(a2-3)Gal(b1-4)GlcNAc(b1-3)Gal(b1-4)GlcNAc(b1-3)Gal(b1-4)GlcNAc(b1-2)Man(a1-3)[Neu5Ac(a2-3)Gal(b1-4)GlcNAc(b1-3)Gal(b1-4)GlcNAc(b1-3)Gal(b1-4)GlcNAc(b1-2)Man(a1-6)]GalNAc
# Procedure, shortened: as §1
# [16] = target: Neu5Ac(a2-3)Gal(b1-4)GlcNAc(b1-3)Gal(b1-4)GlcNAc(b1-3)GalNAc
# Procedure, shortened: as §1
# [17] = target: Neu5Ac(a2-6)Gal(b1-4)GlcNAc(b1-2)Man(a1-3)[Neu5Ac(a2-6)Gal(b1-4)GlcNAc(b1-2)Man(a1-6)]Man(b1-4)GlcNAc(b1-4)GlcNAc
# Procedure, shortened: as §1
# [18] = target: Neu5Ac(a2-6)Gal(b1-4)GlcNAc(b1-2)Man(a1-3)[Neu5Ac(a2-6)Gal(b1-4)GlcNAc(b1-2)Man(a1-6)]Man(b1-4)GlcNAc(b1-4)[Fuc(a1-6)]GlcNAc
# Procedure, shortened: as §1
# [19] = target: Neu5Ac(a2-6)Gal(b1-4)GlcNAc(b1-2)Man(a1-6)[Man(a1-3)]Man(b1-4)GlcNAc(b1-4)GlcNAc
# Procedure, shortened: as §1
# [20] = target: Neu5Ac(a2-6)Gal(b1-4)GlcNAc(b1-3)Gal(b1-4)GlcNAc(b1-3)[Neu5Ac(a2-6)Gal(b1-4)GlcNAc(b1-3)Gal(b1-4)GlcNAc(b1-6)]GalNAc
# Procedure, shortened: as §1
# Neu5Ac(a2-6)GalNAc = target: Neu5Ac(a2-6)GalNAc
# Procedure, shortened: as §1
# Neu5Ac(a2-8)Neu5Ac = target: Neu5Ac(a2-8)Neu5Ac
# Procedure, shortened: as §1
# [21] = target: Neu5Ac(a2-8)Neu5Ac(a2-3)Gal(b1-3)GalNAc(b1-4)[Neu5Ac(a2-8)Neu5Ac(a2-3)]Gal(b1-4)Glc
# Procedure, shortened: as §1
# [22] = target: Neu5Ac(a2-8)Neu5Ac(a2-8)Neu5Ac(a2-8)Neu5Ac(a2-3)[GalNAc(b1-4)]Gal(b1-4)Glc
# Procedure, shortened: as §1
# [23] = target: Neu5Ac9Ac(a2-3)Gal(b1-3)GlcNAc
# Procedure, shortened: as §1
# [24] = target: Neu5Gc(a2-8)Neu5Gc(a2-3)Gal(b1-4)GlcNAc(b1-3)Gal(b1-4)GlcNAc
# Procedure, shortened: as §1
binder,measurement,setting,value
B1,glycan array binding signal (z-score),Gal3S(b1-3)GalNAc,9.4
same,glycan array binding signal (z-score),Gal3S(b1-4)GlcNAc6S,3.66
same,glycan array binding signal (z-score),Gal6S(b1-4)Glc,-0.141
same,glycan array binding signal (z-score),[1],-0.137
same,glycan array binding signal (z-score),[2],6.26
same,glycan array binding signal (z-score),[3],10.9
same,glycan array binding signal (z-score),[4],-0.152
same,glycan array binding signal (z-score),[5],-0.151
same,glycan array binding signal (z-score),[6],-0.151
same,glycan array binding signal (z-score),[7],-0.14
same,glycan array binding signal (z-score),[8],-0.134
same,glycan array binding signal (z-score),[9],-0.118
same,glycan array binding signal (z-score),Neu5Ac(a2-3)Gal,-0.138
same,glycan array binding signal (z-score),[10],1.72
same,glycan array binding signal (z-score),[11],5.88
same,glycan array binding signal (z-score),[12],3.85
same,glycan array binding signal (z-score),[13],2.98
same,glycan array binding signal (z-score),[14],5.72
same,glycan array binding signal (z-score),[15],-0.107
same,glycan array binding signal (z-score),[16],-0.106
same,glycan array binding signal (z-score),[17],-0.134
same,glycan array binding signal (z-score),[18],-0.131
same,glycan array binding signal (z-score),[19],-0.148
same,glycan array binding signal (z-score),[20],-0.138
same,glycan array binding signal (z-score),Neu5Ac(a2-6)GalNAc,-0.164
same,glycan array binding signal (z-score),Neu5Ac(a2-8)Neu5Ac,-0.146
same,glycan array binding signal (z-score),[21],-0.138
same,glycan array binding signal (z-score),[22],-0.132
same,glycan array binding signal (z-score),[23],-0.156
same,glycan array binding signal (z-score),[24],2.45
